# Bioassay records (PubChem)
# An excerpt weighted towards active compounds, which were near 3.2% of everything screened.
# IL2 activator – activators of IL-2; IL-2 activation reporter assay, cell-based qHTS; stimulated with anti-CD3/CD4/CD28 beads; in transgenic mouse T cells; 360,000 tested, 0.065% active; activation, % (series mostly up to about 46 µM); AID 652025; in the data active = activation above about 50%; inconclusive = mostly about 30% to 49%; also: 0% is about no effect
#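 EGFP and DsRed fluorescence is measured by plate cytometry in unstimulated transgenic mouse T cells exposed to compound for 60 minutes, then stimulated 18 hours at 37 degrees C with anti-CD3/anti-CD4 beads plus anti-CD28.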
# p53 reactivation – restores transcriptional activity of mutant p53. H1299 p53-A138V BP100-luciferase reporter, luminescence, 24 h. Potency, µM (doses to about 92.2 µM), for the others: at the top dose activity change, positive = activation, most hits filed as activators. 320,000 tested, 0.063% active. AID 504706; also: potency is read from the fitted curve at half-maximal effect; % of control where 0% means no effect; nearly all actives have a fitted effect of over 45% in size
#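 p53-null H1299 cells stably carrying temperature-sensitive p53-A138V and a BP100-luciferase reporter were pinned with compounds (4-point, 1:5 series) and held 24 hrs at 37 deg C. Luminescence was read 10 min after detection reagent.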
# Nrf2 activator – Nrf2 pathway activation | AREc32 ARE-luciferase reporter (MCF7-derived line), luminescence, 24 h | Potency, µM (doses to about 46.1 µM), inactives show at the top dose activation, most hits filed as activators | 410,000 tested, 0.31% active | AID 624171; also: potency is read from the fitted curve at half-maximal effect; % of control where 0% means no effect; nearly all actives have a fitted effect of over 65% in size
#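 Reporter line AREc32 (ARE-Fluc), seeded overnight in OPTI-MEM with 5% FBS; compound pin-transferred, 24 hr at 37 deg C, 5% CO2; luminescent read-out.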
# BRCA1 expr act – increases BRCA1 expression; MCF7-BRCA1-FFLuc reporter, luminescence, 48 h; response scale: scaled: vehicle 0%, 10 µM genistein 100%; Potency, µM (titrated, usually from 46.1 µM), inactives show at the top dose activation, actives largely listed as activators; 380,000 tested, 1.1% active; AID 624202; also: potency is read from the fitted curve at half-maximal effect; nearly all actives have a fitted effect of over 80% in size
#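 Quantitative HTS in MCF7 cells stably reporting BRCA1 expression via firefly luciferase. Compound treatment lasts 48 h at 37 °C in phenol-red free MEM. Activation is expressed relative to genistein at 10 microM and DMSO.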
# Nrf2 inh – blocks Nrf2 signaling; A549 ARE-Fluc reporter, luciferase luminescence, 18-24 h; 360,000 tested, 2.1% active; Potency, µM (highest dose often 46 µM), inactives show at the highest dose activity change, negative = inhibition, usual class: inhibitors; also: potency is read from the fitted curve at half-maximal effect; % is scaled to controls: 0 for no effect and ±100 for the full control effect; nearly all actives have a fitted effect of over 60% in size
#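 Nrf2 activity is the BugLite luminescence, read 15 min after reagent at room temperature, following CellTiter-Fluor cytotoxicity readout (30 min, 37C). Compound titrations were applied for 18-24 h to 5000 A549 ARE_Fluc cells/well in 5% FBS OPTI-MEM.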
# A549 viability – A549 cytotoxicity, counter-screen for Nrf2 inhibitors | Potency, µM (doses to about 46 µM), without a hit: at the highest dose activity change, negative = cytotoxicity, hits mostly inhibitors | 390,000 tested, 0.16% active | A549 ARE-Fluc cells, CellTiter-Fluor viability, 18-24 h; also: potency is read from the fitted curve at half-maximal effect; % is scaled to controls: 0 for no effect and ±100 for the full control effect
#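 Cytotoxicity counterscreen: CellTiter-Fluor fluorescence was measured in A549 ARE_Fluc cells after 18-24 h of compound exposure in a concentration series. The subsequent BugLite luminescent read reports ARE-luciferase activity.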
# * hit, by the source's call; u = inconclusive; x = not tested or not shown; [ ] = remark or other dose. Unless noted, calls follow the shape of the dose curve; as a rule, active = well fitted curve in the direction sought with a large enough effect; inconclusive = small, poorly fitted or top-dose-only effect, or another doubt; inactive = no such curve, though single readings can be large; an effect the other way counts as inactive or inconclusive.
SMILES,IL2 activator,p53 reactivation,Nrf2 activator,BRCA1 expr act,Nrf2 inh,A549 viability
Cc1ccc(SCc2nc(-c3ccccn3)no2)cc1,-2,u,0%,5µM*,x,4%
Cc1csc(NC(=S)NC(=O)c2ccccc2)n1,-1,u,6.3µM*,31%,u,-1%
O=C(/C=C/c1ccccc1Cl)OCC(=O)N1CCc2ccccc21,-2,x,5%,-1%,x,x
OCCN(Cc1cccnc1)Cc1ccccn1,0,x,2%,-25%,14%,21µM*
NNC(=O)c1ccc(-c2ccccc2F)cc1,1,-3%,3%,-9%,0%,-16%
COc1ccccc1C(=O)NCC1CCN(c2ccc(S(=O)(=O)N3CCOCC3)cc2)CC1,1,u,2%,-48%,23µM*,u
Cn1cnc([N+](=O)[O-])c1NC(C)(C)C,3,-2%,0%,-34%,x,-8%
CCOc1ccc(C(c2c(O)cc(C)n(Cc3ccco3)c2=O)N2CCCCC2)cc1 (configuration not stated),x,x,0%,x,x,-10%
COC(=O)/C=C1\OCc2cc(OCc3ccccc3)ccc21,-1,x,x,x,x,x
CC(=O)c1c(C(C)=O)c(C)n(-c2ccc(C)c(NC(=O)c3ccccc3Cl)c2)c1C,-2,-3%,0%,-36%,15µM*,-9%
COc1ccc2c(c1)C=C(CN1CCC(CO)(CCc3ccccc3)CC1)CO2,-1,-4%,7%,-48%,22%,-6%
O=C(CNC(=O)c1ccccc1)OC(CCc1ccccc1)C(=O)Nc1cc(C(F)(F)F)ccc1Cl (configuration not stated),x,x,x,x,13%,0%
C/C(=N/OCC(=O)Nc1ccccc1)c1cccs1,1,14%,3%,6%,x,7%
CN(Cc1ccccc1)C(=O)c1cccc(NC(=O)Cc2ccc(NC(=O)C3CCN(C(=O)CCc4ccccc4)CC3)cc2)c1,-1,x,4%,-38%,16µM*,-17%
CCCN1CNc2c(c(=O)[nH]c(=S)n2CCc2c(OC)cccc2OC)C1,x,x,x,29%,-4%,0%
CCCn1[nH]cc(SC)c(=O)c1=O,51*,-1%,0%,14%,x,0%
Cc1ccc(C(=O)Nc2cccc(-c3cnc4ccccc4n3)c2)cc1,0,2%,0%,74%,4%,-2%
COc1ccc(N2CC(NC(=O)COc3ccccc3C)CC2=O)cc1OC (configuration not stated),x,x,0%,4%,x,10%
COc1cccc(NC(=O)Nc2cc(C(=O)O)ccc2C)c1,0,1%,0%,2%,-13%,-11%
CCCCC(=O)Nc1nnc(/C=C/c2ccc(OC)cc2)s1,1,-8%,6%,u,u,0%
CCCC(=O)C1=C(O)C(c2cccc(Oc3ccccc3)c2)CCC1=O (configuration not stated),-2,0%,0%,-21%,18µM*,u
CC1=C(C(=O)Nc2ccccc2)C(c2ccccc2Cl)n2ncc(C(=O)Nc3cccc(C)c3)c2N1 (configuration not stated),x,x,1%,x,-7%,-1%
CC1=NC(C)(C)Cc2cc(C)c(C)cc21,-1,2%,0%,-7%,-5%,-8%
CCOc1ccc(OCCn2nnc3ccccc3c2=O)cc1,-3,15%,7%,1µM*,u,-2%
Cn1ccc(C(=O)Nc2ccc(Br)cc2Br)n1,0,u,4%,2.2µM*,u,8%
SMILES,IL2 activator,p53 reactivation,Nrf2 activator,BRCA1 expr act,Nrf2 inh,A549 viability
O=C(Nc1ccc(C(F)(F)F)cc1)c1csc(-c2ccncc2)n1,-2,15%,8%,-64%,18µM*,-11%
COc1ccc(N2CCN(c3ccc(-c4nc(-c5cccc(C)c5)no4)cc3[N+](=O)[O-])CC2)cc1,x,x,5%,0%,u,7%
Cc1nc(Nc2ccccc2)sc1C(=O)Nc1ccccc1,-1,7%,7%,6.3µM*,2%,-2%
CS(=O)(=O)N1CCc2cc(C(=O)NCc3ccccc3)ccc21,x,x,1%,1%,9%,4%
COC(=O)CSc1nc(N)c(C#N)c(-c2ccco2)c1C#N,-4,-9%,14µM*,2%,x,-7%
CCCCN1C(=O)C(=O)NC[C@H]1Cc1cccc2ccccc12,0,x,0%,20%,x,x
Cc1ccsc1/C=N/NC(=O)c1ccc(-n2cccc2)cc1,3,2%,3%,11µM*,u,-5%
Cc1ccc(/C=N/n2nnnc2N)cc1,0,x,0%,6.3µM*,7%,2%
O=C(NCc1cccc(Cl)c1)C1CCCN(c2ncnc3onc(-c4ccc(F)cc4)c23)C1 (configuration not stated),x,x,4%,x,-13%,-2%
O=C(/C=C/c1cc(Br)ccc1F)OCC(=O)N1CCCC1,0,-1%,11µM*,0%,0%,-1%
O=C(Nc1ccc2c(c1)OCCO2)c1cnc2n(c1=O)CCS2,1,u,0%,7.1µM*,u,-1%
Cc1nnc(NC(=O)c2ccc(S(=O)(=O)N(C)Cc3ccccc3)cc2)o1,-3,8%,-2%,-51%,18µM*,-23%
COc1cccc(C(=O)Nc2cccc(SC)c2)c1,-3,u,7%,13µM*,x,0%
COc1ccc(CCNC(=O)CCc2cn(Cc3ccc(C)cc3)c3ccccc23)cc1OC,x,x,4%,x,-14%,-1%
O=C(NCCc1ccccc1)c1cccc(NC(=O)C2CC2)c1,0,x,1%,6.3µM*,u,7%
Fc1ccc(C(NCCc2ccccc2)c2nnc(-c3ccccc3Cl)o2)cc1 (configuration not stated),x,x,8%,x,-5%,1%
CCc1ccc(/C=C\C(=O)N2CCCC2)cc1,0,x,-1%,u,u,6%
Cc1[nH]n(-c2ccccc2)c(=O)c1C=Nc1ccc2[nH]c(=O)[nH]c2c1,52*,1%,0%,0%,7%,-5%
COc1ccc(C(=O)Nc2cc3c(oc2=O)CCCC3=O)cc1,0,8%,0%,48%,u,0%
COc1cccc(C2c3c(ncn(-c4cccc(OC)c4)c3=N)Oc3ccc4ccccc4c32)c1 (configuration not stated),x,x,x,x,-2%,-12%
